According to the supplement of paper PMC10849652:
The full data set covers some 7,900 targets. This sample favours those with a hit. About 0.6% of all pairs of compound and target were hits.

Compound: CC(C)C[C@@H](C=O)NC(=O)[C@H](CC(C)C)NC(=O)[C@H](CC(C)C)NC(=O)OCc1ccccc1
Assay: log2 fold change, soluble protein after heating vs DMSO (PISA); higher = thermal stabilisation; K562 cells, 10 uM, 30 min; active = over 0.2 and 3.5 SD of the protein, either way, in both replicates (recomputed)
In short: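 K562 cells at 2×10^6 cells/mL were treated with 10 μM compound for 30 min. Aliquots were heated for 3 min across 48°C-58°C, pooled, and extracted in PBS with 0.5% NP-40 at 4°C; soluble protein was the supernatant after 21,000xg for 90 min. Soluble protein was quantified by TMTpro 16plex LC-MS/MS with channel sums equalised, and reported as log2 fold change in thermal stability against DMSO controls, with values from duplicates.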

UniProt O75400, sequence (O75400 whole entry, looked up): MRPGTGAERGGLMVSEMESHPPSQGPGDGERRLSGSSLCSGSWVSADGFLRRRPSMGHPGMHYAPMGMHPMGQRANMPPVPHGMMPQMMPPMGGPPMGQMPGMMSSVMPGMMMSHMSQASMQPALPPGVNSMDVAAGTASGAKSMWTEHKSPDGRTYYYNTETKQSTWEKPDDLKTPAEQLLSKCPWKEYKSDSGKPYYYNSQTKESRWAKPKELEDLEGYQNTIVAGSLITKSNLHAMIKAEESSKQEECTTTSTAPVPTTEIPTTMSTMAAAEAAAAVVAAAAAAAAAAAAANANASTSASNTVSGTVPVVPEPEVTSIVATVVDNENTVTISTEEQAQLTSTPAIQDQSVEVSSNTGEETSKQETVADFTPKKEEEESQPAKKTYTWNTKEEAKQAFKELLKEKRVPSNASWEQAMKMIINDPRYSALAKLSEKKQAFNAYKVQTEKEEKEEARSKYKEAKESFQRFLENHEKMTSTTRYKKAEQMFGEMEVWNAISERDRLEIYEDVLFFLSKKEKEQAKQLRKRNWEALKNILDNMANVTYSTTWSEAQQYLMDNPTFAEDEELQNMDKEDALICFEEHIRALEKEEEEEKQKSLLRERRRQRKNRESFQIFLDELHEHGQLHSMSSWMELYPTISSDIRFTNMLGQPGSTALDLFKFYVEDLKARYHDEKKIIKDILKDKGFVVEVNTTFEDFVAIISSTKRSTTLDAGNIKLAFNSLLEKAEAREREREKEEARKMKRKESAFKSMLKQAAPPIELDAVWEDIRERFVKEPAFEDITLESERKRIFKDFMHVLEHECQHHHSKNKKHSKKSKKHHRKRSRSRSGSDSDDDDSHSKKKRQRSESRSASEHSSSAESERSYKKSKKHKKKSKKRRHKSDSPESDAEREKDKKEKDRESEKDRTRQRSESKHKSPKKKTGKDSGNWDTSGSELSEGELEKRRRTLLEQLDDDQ
UniProt Q96A00, sequence (Q96A00 whole entry, looked up): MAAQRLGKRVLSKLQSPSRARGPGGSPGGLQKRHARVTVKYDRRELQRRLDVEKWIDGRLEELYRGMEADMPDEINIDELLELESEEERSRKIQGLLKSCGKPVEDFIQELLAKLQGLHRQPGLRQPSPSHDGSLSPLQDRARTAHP
UniProt Q9Y478, sequence (Q9Y478 whole entry, looked up): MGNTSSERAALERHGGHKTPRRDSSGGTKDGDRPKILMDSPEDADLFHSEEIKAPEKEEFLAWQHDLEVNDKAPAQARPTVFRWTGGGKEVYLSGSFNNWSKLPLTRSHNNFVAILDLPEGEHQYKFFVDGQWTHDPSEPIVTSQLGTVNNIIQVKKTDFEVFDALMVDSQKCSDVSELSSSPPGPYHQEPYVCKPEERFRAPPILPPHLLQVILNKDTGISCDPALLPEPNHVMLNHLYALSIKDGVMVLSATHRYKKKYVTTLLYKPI
UniProt Q9BRP1, sequence (Q9BRP1 whole entry, looked up): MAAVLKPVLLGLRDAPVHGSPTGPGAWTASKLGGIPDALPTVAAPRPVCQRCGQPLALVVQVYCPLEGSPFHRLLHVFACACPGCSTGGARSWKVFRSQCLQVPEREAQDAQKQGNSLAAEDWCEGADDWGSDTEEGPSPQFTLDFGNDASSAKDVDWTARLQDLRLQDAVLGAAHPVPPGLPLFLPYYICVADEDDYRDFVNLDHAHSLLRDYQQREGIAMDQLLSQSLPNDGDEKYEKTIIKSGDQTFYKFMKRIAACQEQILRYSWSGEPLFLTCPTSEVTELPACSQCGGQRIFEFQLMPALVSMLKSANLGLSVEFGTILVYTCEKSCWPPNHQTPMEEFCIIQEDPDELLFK
UniProt P62333, sequence (P62333 whole entry, looked up): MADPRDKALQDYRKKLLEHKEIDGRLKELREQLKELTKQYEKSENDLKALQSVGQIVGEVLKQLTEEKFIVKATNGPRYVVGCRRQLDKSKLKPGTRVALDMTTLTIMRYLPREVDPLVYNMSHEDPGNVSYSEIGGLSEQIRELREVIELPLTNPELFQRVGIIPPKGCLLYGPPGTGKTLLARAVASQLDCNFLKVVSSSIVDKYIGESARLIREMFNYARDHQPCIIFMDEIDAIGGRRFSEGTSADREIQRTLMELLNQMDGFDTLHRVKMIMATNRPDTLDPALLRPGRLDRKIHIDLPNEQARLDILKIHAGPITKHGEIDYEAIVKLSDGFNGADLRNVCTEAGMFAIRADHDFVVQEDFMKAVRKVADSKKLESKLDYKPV
UniProt Q9Y244, sequence (Q9Y244 whole entry, looked up): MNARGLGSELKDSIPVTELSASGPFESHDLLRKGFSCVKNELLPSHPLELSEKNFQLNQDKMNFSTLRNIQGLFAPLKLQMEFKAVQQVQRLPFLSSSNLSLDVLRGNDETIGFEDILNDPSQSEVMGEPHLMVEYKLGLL
UniProt Q86T03, sequence (Q86T03 whole entry, looked up): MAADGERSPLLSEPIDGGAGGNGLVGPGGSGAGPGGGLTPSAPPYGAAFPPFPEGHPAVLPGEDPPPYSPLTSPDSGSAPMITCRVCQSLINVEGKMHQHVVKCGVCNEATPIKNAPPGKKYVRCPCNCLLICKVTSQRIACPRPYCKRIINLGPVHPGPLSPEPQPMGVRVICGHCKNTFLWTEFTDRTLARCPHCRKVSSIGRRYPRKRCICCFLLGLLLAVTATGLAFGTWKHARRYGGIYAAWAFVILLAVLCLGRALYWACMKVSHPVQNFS
UniProt Q10713, sequence (Q10713 whole entry, looked up): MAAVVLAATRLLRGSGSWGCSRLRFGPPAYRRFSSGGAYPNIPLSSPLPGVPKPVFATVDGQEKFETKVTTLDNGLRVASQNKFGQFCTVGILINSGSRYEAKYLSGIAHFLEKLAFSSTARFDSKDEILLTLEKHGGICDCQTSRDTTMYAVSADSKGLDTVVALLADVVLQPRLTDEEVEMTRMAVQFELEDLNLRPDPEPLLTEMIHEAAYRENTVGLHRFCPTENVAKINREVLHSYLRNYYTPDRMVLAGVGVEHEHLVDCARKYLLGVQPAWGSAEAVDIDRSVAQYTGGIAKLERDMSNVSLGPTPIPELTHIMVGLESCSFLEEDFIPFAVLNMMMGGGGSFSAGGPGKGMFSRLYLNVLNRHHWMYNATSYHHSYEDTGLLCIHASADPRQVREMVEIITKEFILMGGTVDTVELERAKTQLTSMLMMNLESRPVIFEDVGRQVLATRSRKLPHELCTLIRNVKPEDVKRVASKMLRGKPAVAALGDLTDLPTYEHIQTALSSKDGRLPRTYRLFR
UniProt O95394, sequence (O95394 whole entry, looked up): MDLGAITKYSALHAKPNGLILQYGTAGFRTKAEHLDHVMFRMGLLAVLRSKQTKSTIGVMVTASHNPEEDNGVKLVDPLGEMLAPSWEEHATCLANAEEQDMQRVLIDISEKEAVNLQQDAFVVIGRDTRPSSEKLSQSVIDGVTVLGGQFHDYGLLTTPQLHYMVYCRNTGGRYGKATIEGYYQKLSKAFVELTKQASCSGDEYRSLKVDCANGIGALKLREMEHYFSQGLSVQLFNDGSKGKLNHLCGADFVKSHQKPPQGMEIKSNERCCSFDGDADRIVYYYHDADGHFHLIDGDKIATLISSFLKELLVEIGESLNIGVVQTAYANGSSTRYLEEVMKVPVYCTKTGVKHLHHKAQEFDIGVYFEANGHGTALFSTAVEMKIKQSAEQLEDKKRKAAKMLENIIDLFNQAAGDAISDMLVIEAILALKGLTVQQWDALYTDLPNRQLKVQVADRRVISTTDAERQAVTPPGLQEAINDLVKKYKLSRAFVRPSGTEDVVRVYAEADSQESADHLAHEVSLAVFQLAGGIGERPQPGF
UniProt Q86YH6, sequence (Q86YH6 whole entry, looked up): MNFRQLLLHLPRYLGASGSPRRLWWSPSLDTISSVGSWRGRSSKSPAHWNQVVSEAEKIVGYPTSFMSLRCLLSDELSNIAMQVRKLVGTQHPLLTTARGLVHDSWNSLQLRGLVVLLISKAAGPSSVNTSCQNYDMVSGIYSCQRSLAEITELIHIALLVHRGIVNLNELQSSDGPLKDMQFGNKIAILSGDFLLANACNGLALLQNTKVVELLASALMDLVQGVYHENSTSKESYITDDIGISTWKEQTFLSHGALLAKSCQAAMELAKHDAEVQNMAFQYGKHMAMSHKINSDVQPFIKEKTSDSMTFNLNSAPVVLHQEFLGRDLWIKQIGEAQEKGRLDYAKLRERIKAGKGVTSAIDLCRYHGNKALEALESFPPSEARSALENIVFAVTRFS
UniProt Q86TP1, sequence (Q86TP1 whole entry, looked up): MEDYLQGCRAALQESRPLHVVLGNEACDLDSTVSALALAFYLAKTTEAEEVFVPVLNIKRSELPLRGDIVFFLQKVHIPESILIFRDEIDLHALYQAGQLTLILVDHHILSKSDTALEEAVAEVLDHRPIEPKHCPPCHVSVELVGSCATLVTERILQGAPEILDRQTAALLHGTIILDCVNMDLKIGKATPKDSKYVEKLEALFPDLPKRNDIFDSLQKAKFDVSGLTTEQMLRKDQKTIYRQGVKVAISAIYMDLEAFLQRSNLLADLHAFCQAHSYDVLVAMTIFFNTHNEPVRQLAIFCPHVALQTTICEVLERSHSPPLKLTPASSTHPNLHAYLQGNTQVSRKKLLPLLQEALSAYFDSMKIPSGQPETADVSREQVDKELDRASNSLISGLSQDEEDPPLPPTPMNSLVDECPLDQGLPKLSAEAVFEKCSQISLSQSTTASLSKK
UniProt Q7RTV0, sequence (Q7RTV0 whole entry, looked up): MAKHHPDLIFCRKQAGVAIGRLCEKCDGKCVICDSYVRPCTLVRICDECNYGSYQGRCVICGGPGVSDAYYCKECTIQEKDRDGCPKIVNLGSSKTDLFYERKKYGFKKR
UniProt Q9UMR5, sequence (Q9UMR5 whole entry, looked up): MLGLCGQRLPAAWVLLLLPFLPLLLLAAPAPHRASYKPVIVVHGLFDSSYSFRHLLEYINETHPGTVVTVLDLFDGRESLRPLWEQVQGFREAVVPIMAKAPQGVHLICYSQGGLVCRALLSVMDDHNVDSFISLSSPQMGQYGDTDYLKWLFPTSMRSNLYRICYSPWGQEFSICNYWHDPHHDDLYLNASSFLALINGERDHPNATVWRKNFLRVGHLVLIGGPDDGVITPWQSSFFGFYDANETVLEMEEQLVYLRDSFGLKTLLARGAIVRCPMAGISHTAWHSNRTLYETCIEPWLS

log2 fold change, inactive:
PHF5A (UniProt Q7RTV0) -0.073, PRKAR2A (UniProt P13861) -0.023, PRUNE1 (UniProt Q86TP1) 0.04, POMP (UniProt Q9Y244) -0.002, PPT2 isoform 3 (UniProt Q9UMR5) -0.014, PIP4P1 isoform 2 (UniProt Q86T03) 0.022, POLD1 (UniProt P28340) 0.11, PGGT1B (UniProt P53609) 0.026, PPP1R14A (UniProt Q96A00) -0.122, PRMT3 (UniProt O60678) 0.028, PEX11B (UniProt O96011) -0.058, PCYT1A (UniProt P49585) 0.084, PISD (UniProt Q9UG56) 0.005, PSMD5 (UniProt Q16401) -0.061, PRPF40A (UniProt O75400) 0.043, PDIK1L (UniProt Q8N165) 0.091, PMPCA (UniProt Q10713) -0.003, PDCD2L (UniProt Q9BRP1) 0.042, PSMC6 (UniProt P62333) -0.206, PRKAB1 (UniProt Q9Y478) -0.041, PDSS2 (UniProt Q86YH6) 0.054, POLA1 (UniProt P09884) 0.005, PGM3 isoform 4 (UniProt O95394) -0.002
